Results filed as inconclusive are left out. Where a call stands in place of a potency, no number is given. Calls of active or inactive are those of the source. The call rests on the fitted dose curve; in most records, active means well fitted inhibition curve with a large enough effect; inconclusive means small, poorly fitted or top-dose-only effect; inactive means flat fitted curve, though single readings scatter.
Potency means the concentration at half of the fitted maximal effect.

Luciferin 4-monooxygenase (Photinus pyralis), sequence (P08659 whole entry, looked up): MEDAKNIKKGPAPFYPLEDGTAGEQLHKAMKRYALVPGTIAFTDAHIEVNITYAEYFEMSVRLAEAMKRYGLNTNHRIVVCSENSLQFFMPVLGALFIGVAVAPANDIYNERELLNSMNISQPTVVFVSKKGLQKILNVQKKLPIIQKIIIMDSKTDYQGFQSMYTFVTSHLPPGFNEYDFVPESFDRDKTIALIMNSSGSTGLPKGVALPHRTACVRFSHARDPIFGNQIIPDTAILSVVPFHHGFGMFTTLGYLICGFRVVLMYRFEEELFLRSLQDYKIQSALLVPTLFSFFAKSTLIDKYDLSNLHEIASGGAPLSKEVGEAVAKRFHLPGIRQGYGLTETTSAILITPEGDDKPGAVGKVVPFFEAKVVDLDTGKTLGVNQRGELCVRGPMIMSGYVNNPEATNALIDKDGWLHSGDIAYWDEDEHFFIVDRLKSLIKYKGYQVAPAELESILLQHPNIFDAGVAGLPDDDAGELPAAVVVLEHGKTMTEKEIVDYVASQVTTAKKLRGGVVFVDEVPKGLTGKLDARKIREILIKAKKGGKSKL

The experiment concerns the target Luciferin 4-monooxygenase (Photinus pyralis) (UniProt P08659). Description: qHTS Assay for Inhibitors of Firefly Luciferase from the GSK Published Protein Kinase Inhibitor Set. To be noted: purified firefly luciferase, luminescence inhibition; series mostly up to 57.5 µM. The text has this:
FLuc (firefly luciferase) is the prototypical bioluminescent reporter gene from Photinus pyralis.[1] The enzyme catalyzes the oxidation luciferin via luciferin-AMP to produce light. FLuc is used in cell-based reporter gene-based assays for screening small molecule chemical libraries. However, small molecule luciferase inhibitors present in most large chemical libraries are often enriched in the output of high throughput screens using this reporter sometimes complicating interpretation and candidate selection.
RLuc is a bioluminescent reporter gene luciferase from Renilla reniformis, also known as the sea pansy. RLuc uses the luciferin substrate coelenterazine. RLuc is often used in combination with the nonhomologous luciferase FLuc (firefly luciferease) as a trasfection or pathway normalization control. Recently, non-homologous reporters have been described for high throughput screening 'coincidence' reporter gene strategies.
1. Fan F, Wood KV (2007) Bioluminescent assays for high-throughput screening. Assay Drug Dev Technol 5: 127-136.
2. Thorne N, Inglese J, Auld DS (2010) Illuminating insights into firefly luciferase and other bioluminescent reporters used in chemical biology. Chem Biol 17: 646-657.
3. […] Chem Biol 19: 1060-1072.
4. Michelini E, Cevenini L, Mezzanotte L, Coppa A, Roda A (2010) Cell-based assays: fuelling drug discovery. Anal Bioanal Chem 398: 227-238.
5. Cheng KC, Inglese J (2012) A coincidence reporter-gene system for high-throughput screening. Nat Methods 9: 937.
Biochemical firefly luciferase enzyme assay
NCGC Assay Protocol Summary:
Reagents: 50mM Tris acetate, pH 7.5; 10mM Mg acetate; 10uM D-luciferin (Sigma #L9504); 10uM ATP; 0.01% Tween-20; 0.05% BSA; 10nM P. pyralis luciferase (Sigma #L9506)
Control compounds used were two known firefly luciferase inhibitors (compounds (2) and (5) in Auld et al., 2010), and DMSO.
Three microliters containing firefly luciferase substrates in buffer (final concentrations: 50mM Tris acetate, pH 7.5, 10mM Mg acetate, 0.01% Tween-20, 0.05% BSA, 10uM D-luciferin, and 10uM ATP) are dispensed into each well of a Greiner white, solid-bottom 1536-well format plate using a flying reagent dispenser (FRD). These assay plates were then treated with 23nL of compound or DMSO using a Kalypsys pin tool, which allows for delivery of a 7-point interplate titration of each compound to the assay plates (quantitative HTS), with final compound concentrations ranging from approximately 60uM to 300pM. One microliter of firefly luciferase in 50mM Tris-acetate buffer was then delivered by FRD to each well for a final enzyme concentration of 10nM. Luciferase activity was then measured using an Envision plate reader (PerkinElmer), with an average incubation time of 5 min.
On to `CC(=O)Nc1cccc(C#Cc2cncnc2Nc2ccc(OCc3cccc(F)c3)c(Cl)c2)c1`, for which the Potency result is “inactive”.
`CCS(=O)(=O)c1ccc(OC)c(Nc2ncc(-c3cccc(-c4ccccc4F)c3)o2)c1`: the Potency entry is “inactive”.
As to `COc1cc2ncn(-c3cc(OCc4cccs4)c(C(N)=O)s3)c2cc1OC`, the Potency entry was “inactive”.
The result for `COc1ccc(-c2cc3c(N)ncnc3o2)cc1` reads 6.51 µM (active).
On to `CC(Oc1cc(-n2cnc3ccc(OCC4CCN(C)CC4)cc32)sc1C(N)=O)c1ccccc1Cl` (stereo not given), for which the Potency entry is “inactive”.
The result for `Cc1c2ccc(N(C)c3ccnc(Nc4cccc(S(N)(=O)=O)c4)n3)cc2nn1C` reads 13 µM (active); that for `Nc1nonc1-c1nc2cnccc2n1C1CC1`, “inactive”.
Take `O=C1NC(=O)C(c2cccc(Cl)c2)=C1Nc1ccc(O)c(Cl)c1`: the Potency entry is “inactive”.
`Nc1ncc(-c2cccc(S(N)(=O)=O)c2)c2scc(-c3ccc(F)c(Cl)c3)c12`: the Potency entry is “inactive”.
The result for `O=C1NC(=O)C(c2cccc(Cl)c2)=C1Nc1ccc(Cl)c(C(=O)O)c1` reads “inactive”; that for `CCc1ccc(Oc2nccc(-c3c(-c4ccc(F)cc4)ncn3C3CCNCC3)n2)cc1`, “inactive”.
To `CCn1c(-c2nonc2N)nc2c(C#CC(C)(C)O)nc(CN3CCCC3)cc21` belongs “inactive”; to `COc1cc(N2CCN(C(C)C)CC2)ccc1Nc1nc(Nc2cccc(F)c2C(=O)O)c2cc[nH]c2n1`, “inactive”.
To `CN(c1ccc(NC(=O)Nc2c(Cl)cccc2Cl)cc1)c1ccnc(Nc2cccc(CS(C)(=O)=O)c2)n1` belongs 0.58 µM (active); to `CCN1CCC(C(=O)Nc2n[nH]c3nnc(-c4cccc(F)c4F)cc23)CC1`, “inactive”.
Take `CN1CCC(n2cnc(-c3ccc(F)cc3)c2-c2ccnc(N)n2)CC1`: the Potency result was “inactive”.
To `O=C(Nc1n[nH]c2nc(-c3ccco3)ccc12)C1CC1` belongs “inactive”; to `NC(=O)Cc1ccccc1Oc1nccc(-c2c(-c3ccc(F)cc3)ncn2C2CCNCC2)n1`, “inactive”.
The result for `O=C(OC1CNC(C#Cc2cc3ncnc(Nc4ccc(Cc5ccccc5)cc4)c3s2)C1)N1CCOCC1` (stereo not given) reads “inactive”.
For the molecule `Fc1ccc(Oc2nccc(-c3c(-c4ccc(F)cc4)ncn3C3CCNCC3)n2)cc1`, the Potency result is “inactive”.
As for `Fc1cccc(COc2ccc(Nc3ncnc4cc(-c5ccc[nH]5)sc34)cc2Cl)c1`, the Potency entry was “inactive”.
To `Nc1nc(-c2cccc(Cl)c2)c(-c2ccc3ncccc3n2)s1` belongs “inactive”; to `COc1cc(Nc2ncc3c(C)nc(-c4cccc(C(F)(F)F)c4)n3n2)cc(OC)c1OC`, “inactive”.
The result for `COc1cc(N2CCN(C(C)C)CC2)ccc1Nc1nc(Nc2ccc(F)cc2C(=O)NCC(O)CO)c2cc[nH]c2n1` (stereo not given) reads “inactive”; that for `CCn1c(-c2nonc2N)nc2c(C#CC(C)(C)O)nc(OCCNC)cc21`, “inactive”; that for `COC(=O)c1sc(-n2cnc3cc(OC)c(OC)cc32)cc1OCc1ccccc1C(F)(F)F`, “inactive”.
The result for `COc1ccc(-c2ccncc2)cc1C(N)=O` reads “inactive”.
Turning to `CCCN1CCC=C(c2ccc(Nc3nc(Nc4ccccc4C(N)=O)c4cc[nH]c4n3)c(C)c2)C1`, the Potency result is “inactive”.
To `CCCN1CCC(c2ccc(Nc3nc(Nc4cc(F)ccc4C(N)=O)c4cc[nH]c4n3)c(OC)c2)CC1` belongs “inactive”.
The result for `O=C(Nc1ccc(Oc2ccc3nc(NC(=O)c4ccccc4)[nH]c3c2)cc1)Nc1cc(C(F)(F)F)ccc1F` reads “inactive”; that for `COc1cc2ncn(-c3cc(OCc4ccccc4C(F)(F)F)c(C(=O)N(C)C)s3)c2cc1OC`, “inactive”; that for `O=C1NC(=O)C(c2cccc([N+](=O)[O-])c2)=C1Nc1cc(Cl)c(O)c(Cl)c1`, “inactive”.
The result for `COc1ccc2ncn(-c3cc(OC(C)c4ccccc4C(F)(F)F)c(C(N)=O)s3)c2c1` (stereo not given) reads “inactive”; that for `COc1ccc(CNC(=O)c2ccc(-c3cc(-c4nnc(C)o4)ccc3C)cc2)cc1`, “inactive”.
In the case of `CC1=C(C(=O)Nc2ccc3[nH]ncc3c2)C(c2ccc(Cl)c(Cl)c2)CC(=O)N1` (stereo not given), the Potency entry is “inactive”.
For the molecule `CCn1c(-c2nonc2N)nc2c(C#CC(C)(C)O)ncc(OC3CCNCC3)c21`, the Potency entry was “inactive”.
To `Nc1nccc(-c2c(-c3ccc(F)cc3)ncn2C2CCC(O)CC2)n1` (stereo not given) belongs “inactive”.
To `CNC(=O)c1sc(-n2cnc3cc(OC)c(OC)cc32)cc1OCc1ccccc1C(F)(F)F` belongs “inactive”.
Regarding `Cc1nn(C)c2cc(N(C)c3ccnc(Nc4cccc(S(N)(=O)=O)c4)n3)ccc12`, the Potency entry was “inactive”.
The result for `CN1CCN(Cc2ccc(-c3cc4ncnc(Nc5ccc(OCc6cccc(F)c6)c(Cl)c5)c4s3)o2)CC1` reads “inactive”.

The values above are taken from PubChem BioAssay AID652016 (National Center for Advancing Translational Sciences (NCATS), 2013).
